Laboratory results reported in PubChem BioAssay (EPA / NIEHS).
Where “and” joins values, the source holds several entries; their conditions need not be identical. Equal values may be shown once. Records with an inconclusive call do not appear. More than one record can exist for a structure, and the calls need not agree. Calls of active or inactive are those of the source. Rule for the calls: active = hit-call score of the fitted dose curve at least 0.9, where 1 is the maximum; inconclusive = response in the unintended direction; inactive = score below 0.9.

What was measured:
[1] = biological target: Bile acid receptor (Homo sapiens) (UniProt Q96RI1); assay: NVS_NR_hFXR_Agonist: NovaScreen (NVS) Nuclear Receptor Binding Assay for human Farnesoid X Receptor Agonism (FXR) (AID 2283347)
How it was run: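 Cell-free TR-FRET binding assay with extracted human FXR protein, agonist format, read 1 h after dosing. Primary screen at 25 uM single concentration in duplicate, actives retested in concentration series; gain of signal versus DMSO.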

[2] = biological target: Estrogen receptor (Homo sapiens) (UniProt P03372); assay: NVS_NR_hER: NovaScreen (NVS) Nuclear Receptor Binding Assay for human Estrogen Receptor (ER) (AID 2283348)
How it was run: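 Cell-free radioligand binding with protein extracted from MCF7 cells; scintillation counting 18 hours after dosing. Loss of signal versus DMSO baseline read as displacement; primary single-concentration screen at 25 uM in duplicate, actives retested in concentration series.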

[3] = biological target: Estrogen receptor (Homo sapiens) (UniProt P03372); assay: OT_ER_ERaERa_1440: Odyssey Thera (OT) 24-hour HEK293T Protein-Complementation Assay for Estrogen Receptor-alpha/-alpha Homodimer (AID 2283349);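 note: hits raise fluorescence above DMSO for agonists and antagonists alike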
How it was run: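 Readout is the rise in mean fluorescence from reporter fragment complementation when ERα LBD (aa 310-547) units dimerize in HEK293T cells. Measured 24 h after dosing and analysed as increase over DMSO control.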

[4] = biological target: human Peroxisome Proliferator-activated Receptor alpha (PPARa), PPARA (gene 5465) (UniProt Q07869); assay: NVS_NR_hPPARa: NovaScreen (NVS) Nuclear Receptor Binding Assay for human Peroxisome Proliferator-activated Receptor alpha (PPARa) (AID 2283359);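 note: activity means loss of TR-FRET signal versus DMSO baseline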
How it was run: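 Cell-free binding assay with extracted human protein, read by TR-FRET 1 h after chemical dosing. Loss of signal relative to DMSO baseline indicates binding. Primary screen used duplicate single concentration (25 uM); actives followed up in concentration series.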

[5] = biological target: human Thyroid Receptor Alpha (TRa), THRA (gene 7067) (UniProt P10827); assay: NVS_NR_hTRa_Antagonist: NovaScreen (NVS) Nuclear Receptor Binding Assay for human Thyroid Receptor Alpha Antagonism (TRa) (AID 2283362);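 note: activity is loss of signal relative to DMSO baseline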
How it was run: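 Chemicals were first screened in duplicate at 25 uM, then actives were retested in concentration series. Binding to the extracted receptor was measured 1 h after dosing by AlphaLISA chemiluminescence, with decreased signal versus DMSO scored as activity.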

[6] = biological target: bovine Estrogen Receptor (ER), ESR1 (gene 407238) (UniProt P49884); assay: NVS_NR_bER: NovaScreen (NVS) Nuclear Receptor Binding Assay for bovine Estrogen Receptor (ER) (AID 2283345);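 note: actives lower the bound radioligand count which means they displace the ER ligand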
How it was run: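 Scintillation counting of displaced radioligand gave the readout; bovine uterine membrane extract supplied the receptor. Measured 18 h post-dose, normalized to DMSO baseline. Single 25 uM duplicate screen preceded concentration-response follow-up.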

[7] = biological target: chimpanzee Androgen Receptor (AR), AR (gene 747460) (UniProt O97775); assay: NVS_NR_cAR: NovaScreen (NVS) Nuclear Receptor Binding Assay for chimpanzee Androgen Receptor (AR) (AID 2283346);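 note: radioligand displacement from AR measured by scintillation counting in a cell-free assay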
How it was run: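 Cell-free radioligand displacement using receptor protein extracted from Sf9/Sf21 cells; bound radioligand measured by scintillation counting 72 hours after chemical dosing. Loss of signal versus DMSO baseline indicates binding; primary screen single-concentration in duplicate at 25 uM, actives followed in concentration series.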

[8] = biological target: Estrogen receptor (Homo sapiens) (UniProt P03372); assay: OT_ER_ERaERa_0480: Odyssey Thera (OT) 8-hour HEK293T Protein-Complementation Assay for Estrogen Receptor-alpha/-alpha Homodimer (AID 2283351);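 note: rise in fluorescence from reassembled reporter fragments on ERα LBD homodimer in nucleus or whole cell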
How it was run: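 HEK293T, stable ERα LBD (aa 310-547) PCA homodimer; 8 h compound exposure; fluorescence intensity, laser scanning cytometer; positive fitting direction, DMSO baseline.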

PGR (gene 5241) = PGR (gene 5241) (UniProt P06401); assay: NVS_NR_hPR: NovaScreen (NVS) Nuclear Receptor Binding Assay for human Progestron Receptor (PR) (AID 2283360)
How it was run: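 T47D lysate; tritiated or iodinated radioligand; scintillation count at 18 h. DMSO = negative control/baseline. Primary: 25 uM, duplicate. Secondary: concentration series for actives.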

NCBI gene 100848466 = assay: NVS_NR_bPR: NovaScreen (NVS) Nuclear Receptor Binding Assay for bovine Progextron Receptor (PR) (AID 2283343);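 note: actives lower bound radioligand signal below DMSO meaning displacement of the label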
How it was run: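 Bovine uterine membrane preparation, cell-free; radioligand competitive displacement measured by scintillation counting 18 hours after dosing. Loss of signal versus DMSO baseline indicates binding; primary HTS single concentration 25 uM in duplicate, actives followed in concentration series.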

[9] = biological target: T1, Estrogen receptor (Homo sapiens) + Estrogen receptor beta (Homo sapiens) (UniProt P03372+Q92731); assay: OT_ER_ERaERb_0480: Odyssey Thera (OT) 8-hour HEK293T Protein-Complementation Assay for Estrogen Receptor-alpha/-beta Heterodimer (AID 2283352)
How it was run: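 Increase in mean fluorescence intensity, measured by laser scanning plate cytometry, reported ER-alpha/ER-beta LBD complementation in HEK293T cells after 8 h chemical exposure. DMSO served as baseline; basal signal is low, punctate and cytoplasmic.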

[10] = biological target: T1, Estrogen receptor (Homo sapiens) + Estrogen receptor beta (Homo sapiens); assay: OT_ER_ERaERb_1440: Odyssey Thera (OT) 24-hour HEK293T Protein-Complementation Assay for Estrogen Receptor-alpha/-beta Homodimer (AID 2283356);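 note: heteromer of ER alpha and ER beta binding domains; hits raise reporter fluorescence and both agonists and antagonists give an increase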
How it was run: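 Heterodimerisation of ERα (aa 310-547) and ERβ (aa 263-489) ligand binding domains was tracked as fluorescence gain in stably transfected HEK293T cells following 24 h dosing, normalised to DMSO controls.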

[11] = biological target: Estrogen receptor beta (Homo sapiens) (UniProt Q92731); assay: OT_ER_ERbERb_0480: Odyssey Thera (OT) 8-hour HEK293T Protein-Complementation Assay for Estrogen Receptor-beta/-beta Homodimer (AID 2283357);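 note: active means signal gain over DMSO baseline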
How it was run: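 Readout: increase in mean fluorescence intensity (nucleus for agonists; nucleus plus cytoplasm for antagonists) relative to DMSO, from a reporter-fragment complementation of human ER-beta LBD homodimer in HEK293T cells dosed 8 hours.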

[12] = test system: guinea pig Histamine Receptor (H2), gene 100729734; assay: NVS_GPCR_gH2: NovaScreen (NVS) G Protein-Coupled Receptor Assay for guinea pig Histamine Receptor (H2) (AID 2283342)
How it was run: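 Radioligand displacement on guinea pig striatal membranes, 1 h after dosing, filter-based scintillation counting; loss of signal versus DMSO. Single-point screen at 25 uM in duplicate, then concentration-response up to 50 uM.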

[13] = biological target: rat Mineralocorticoid Receptor (MR), Nr3c2 (gene 25672) (UniProt P22199); assay: NVS_NR_rMR: NovaScreen (NVS) Nuclear Receptor Binding Assay for rat Mineralocorticoid Receptor (MR) (AID 2283355)
How it was run: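 Cell-free radioligand binding to MR in adrenalectomized rat brain supernatant, scintillation counted 24 h after dosing. Loss of signal versus DMSO baseline marks displacement. Primary screen in duplicate at 25 uM; actives retested as concentration series.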

[14] = biological target: Retinoic acid receptor alpha (Homo sapiens) (UniProt P10276); assay: NVS_NR_hRARa_Agonist: NovaScreen (NVS) Nuclear Receptor Binding Assay for human Retinoic Acid Alpha Receptor Agonism (RAR) (AID 2283361)
How it was run: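 Cell-free TR-FRET binding read-out with extracted human RARα protein, read 2 h after compound addition. Gain of signal scored against DMSO baseline. Primary screen at a single 25 uM in duplicate; actives then retested in concentration series.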

[15] = biological target: Retinoic acid receptor alpha (Homo sapiens) (UniProt P10276); assay: NVS_NR_hRAR_Antagonist: NovaScreen (NVS) Nuclear Receptor Binding Assay for human Retinoic Acid Alpha Receptor Antagonism (RAR) (AID 2283358)
How it was run: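 Cell-free TR-FRET binding assay on extracted receptor protein, run in antagonist mode; signal read 2 hours after chemical dosing. Loss of signal was fitted relative to DMSO baseline. Screened at 25 uM in duplicate, actives followed up in concentration series.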

Measured: AC50

chimpanzee Androgen Receptor (AR), AR (gene 747460), sequence (O97775 whole entry, looked up): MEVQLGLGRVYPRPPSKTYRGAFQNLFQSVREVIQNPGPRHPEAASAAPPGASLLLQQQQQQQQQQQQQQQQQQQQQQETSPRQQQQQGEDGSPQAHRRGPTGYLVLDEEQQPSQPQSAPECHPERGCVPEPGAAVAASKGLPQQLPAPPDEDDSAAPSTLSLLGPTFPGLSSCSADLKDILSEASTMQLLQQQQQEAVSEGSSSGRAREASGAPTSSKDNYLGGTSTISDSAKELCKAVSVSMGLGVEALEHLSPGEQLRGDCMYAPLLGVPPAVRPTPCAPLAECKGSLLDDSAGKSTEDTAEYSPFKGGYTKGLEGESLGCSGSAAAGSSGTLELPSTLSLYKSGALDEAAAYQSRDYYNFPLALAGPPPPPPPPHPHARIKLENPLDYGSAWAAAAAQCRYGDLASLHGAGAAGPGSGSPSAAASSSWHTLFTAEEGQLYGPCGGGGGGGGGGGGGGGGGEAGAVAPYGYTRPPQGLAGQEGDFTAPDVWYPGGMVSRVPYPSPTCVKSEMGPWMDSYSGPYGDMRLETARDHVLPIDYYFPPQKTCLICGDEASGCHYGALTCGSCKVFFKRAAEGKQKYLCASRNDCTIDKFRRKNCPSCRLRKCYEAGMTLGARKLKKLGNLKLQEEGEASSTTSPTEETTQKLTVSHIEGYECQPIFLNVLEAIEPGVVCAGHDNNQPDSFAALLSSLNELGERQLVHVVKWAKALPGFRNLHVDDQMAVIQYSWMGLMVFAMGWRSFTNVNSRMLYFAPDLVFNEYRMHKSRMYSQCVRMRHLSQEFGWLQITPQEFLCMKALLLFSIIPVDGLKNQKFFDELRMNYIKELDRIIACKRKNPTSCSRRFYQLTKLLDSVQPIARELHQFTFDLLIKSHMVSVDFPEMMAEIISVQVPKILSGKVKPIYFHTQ
Estrogen receptor beta (Homo sapiens), sequence (Q92731 whole entry, looked up, the tested form may be a part): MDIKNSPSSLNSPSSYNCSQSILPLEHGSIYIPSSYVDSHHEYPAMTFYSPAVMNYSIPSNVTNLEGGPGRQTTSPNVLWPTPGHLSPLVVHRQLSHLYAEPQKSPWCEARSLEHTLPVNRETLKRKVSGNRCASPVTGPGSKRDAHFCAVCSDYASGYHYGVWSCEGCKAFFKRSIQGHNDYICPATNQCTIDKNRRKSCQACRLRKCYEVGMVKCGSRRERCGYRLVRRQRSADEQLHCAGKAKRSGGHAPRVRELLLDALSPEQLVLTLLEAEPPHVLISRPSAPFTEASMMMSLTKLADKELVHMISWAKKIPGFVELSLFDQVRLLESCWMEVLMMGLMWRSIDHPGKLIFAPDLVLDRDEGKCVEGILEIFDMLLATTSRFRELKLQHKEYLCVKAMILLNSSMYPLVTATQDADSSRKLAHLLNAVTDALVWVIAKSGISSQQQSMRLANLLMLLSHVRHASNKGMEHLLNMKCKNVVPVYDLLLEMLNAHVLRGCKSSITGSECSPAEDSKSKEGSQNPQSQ
Bile acid receptor (Homo sapiens), sequence (Q96RI1 whole entry, looked up): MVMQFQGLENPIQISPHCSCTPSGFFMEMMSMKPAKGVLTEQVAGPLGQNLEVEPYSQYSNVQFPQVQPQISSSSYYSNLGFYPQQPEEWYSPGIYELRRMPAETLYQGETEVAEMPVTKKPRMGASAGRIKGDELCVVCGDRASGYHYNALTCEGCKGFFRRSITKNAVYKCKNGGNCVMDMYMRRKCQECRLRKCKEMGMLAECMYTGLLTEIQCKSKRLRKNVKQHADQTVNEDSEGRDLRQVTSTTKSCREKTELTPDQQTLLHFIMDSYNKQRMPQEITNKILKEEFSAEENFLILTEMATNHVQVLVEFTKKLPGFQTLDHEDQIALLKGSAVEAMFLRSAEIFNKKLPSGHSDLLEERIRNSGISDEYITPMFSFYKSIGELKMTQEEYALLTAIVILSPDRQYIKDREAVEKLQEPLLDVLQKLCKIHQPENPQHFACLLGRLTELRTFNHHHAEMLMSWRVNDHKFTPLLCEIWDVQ
PGR (gene 5241), sequence (P06401 whole entry, looked up): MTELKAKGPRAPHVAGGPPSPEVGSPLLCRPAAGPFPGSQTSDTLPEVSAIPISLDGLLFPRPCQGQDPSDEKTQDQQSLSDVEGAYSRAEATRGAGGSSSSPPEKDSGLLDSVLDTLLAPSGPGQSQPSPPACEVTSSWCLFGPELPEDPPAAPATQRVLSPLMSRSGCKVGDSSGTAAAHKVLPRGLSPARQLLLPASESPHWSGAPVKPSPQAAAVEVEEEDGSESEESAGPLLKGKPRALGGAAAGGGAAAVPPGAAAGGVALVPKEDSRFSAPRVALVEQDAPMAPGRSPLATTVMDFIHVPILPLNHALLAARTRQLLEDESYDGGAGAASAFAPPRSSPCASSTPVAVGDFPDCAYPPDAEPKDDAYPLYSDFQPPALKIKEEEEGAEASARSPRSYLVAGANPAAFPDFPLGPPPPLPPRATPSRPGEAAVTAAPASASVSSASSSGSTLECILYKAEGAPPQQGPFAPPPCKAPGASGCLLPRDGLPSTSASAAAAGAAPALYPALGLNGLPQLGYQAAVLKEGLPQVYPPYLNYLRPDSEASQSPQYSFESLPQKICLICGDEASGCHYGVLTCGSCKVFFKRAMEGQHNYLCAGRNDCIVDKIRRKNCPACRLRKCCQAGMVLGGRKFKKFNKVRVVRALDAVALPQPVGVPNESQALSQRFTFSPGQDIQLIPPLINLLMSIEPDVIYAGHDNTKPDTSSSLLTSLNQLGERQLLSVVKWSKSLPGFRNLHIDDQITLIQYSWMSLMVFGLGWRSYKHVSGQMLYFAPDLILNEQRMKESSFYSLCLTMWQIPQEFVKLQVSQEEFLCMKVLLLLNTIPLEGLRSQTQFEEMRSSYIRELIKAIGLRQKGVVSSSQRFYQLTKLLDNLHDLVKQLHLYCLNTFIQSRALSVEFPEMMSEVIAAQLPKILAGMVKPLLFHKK
human Peroxisome Proliferator-activated Receptor alpha (PPARa), PPARA (gene 5465), sequence (Q07869 whole entry, looked up): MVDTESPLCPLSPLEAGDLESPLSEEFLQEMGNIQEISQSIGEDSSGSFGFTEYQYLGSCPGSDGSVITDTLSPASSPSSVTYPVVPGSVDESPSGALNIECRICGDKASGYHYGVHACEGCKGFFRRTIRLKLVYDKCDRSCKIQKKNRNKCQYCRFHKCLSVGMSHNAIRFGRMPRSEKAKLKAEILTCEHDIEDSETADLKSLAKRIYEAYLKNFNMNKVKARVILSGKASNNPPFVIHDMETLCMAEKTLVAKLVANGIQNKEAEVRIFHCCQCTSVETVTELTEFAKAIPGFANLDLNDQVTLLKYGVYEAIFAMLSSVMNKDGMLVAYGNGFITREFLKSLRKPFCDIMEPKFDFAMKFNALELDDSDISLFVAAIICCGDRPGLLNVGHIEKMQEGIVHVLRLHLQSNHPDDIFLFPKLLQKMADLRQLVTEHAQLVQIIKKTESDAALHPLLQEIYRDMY
rat Mineralocorticoid Receptor (MR), Nr3c2 (gene 25672), sequence (P22199 whole entry, looked up): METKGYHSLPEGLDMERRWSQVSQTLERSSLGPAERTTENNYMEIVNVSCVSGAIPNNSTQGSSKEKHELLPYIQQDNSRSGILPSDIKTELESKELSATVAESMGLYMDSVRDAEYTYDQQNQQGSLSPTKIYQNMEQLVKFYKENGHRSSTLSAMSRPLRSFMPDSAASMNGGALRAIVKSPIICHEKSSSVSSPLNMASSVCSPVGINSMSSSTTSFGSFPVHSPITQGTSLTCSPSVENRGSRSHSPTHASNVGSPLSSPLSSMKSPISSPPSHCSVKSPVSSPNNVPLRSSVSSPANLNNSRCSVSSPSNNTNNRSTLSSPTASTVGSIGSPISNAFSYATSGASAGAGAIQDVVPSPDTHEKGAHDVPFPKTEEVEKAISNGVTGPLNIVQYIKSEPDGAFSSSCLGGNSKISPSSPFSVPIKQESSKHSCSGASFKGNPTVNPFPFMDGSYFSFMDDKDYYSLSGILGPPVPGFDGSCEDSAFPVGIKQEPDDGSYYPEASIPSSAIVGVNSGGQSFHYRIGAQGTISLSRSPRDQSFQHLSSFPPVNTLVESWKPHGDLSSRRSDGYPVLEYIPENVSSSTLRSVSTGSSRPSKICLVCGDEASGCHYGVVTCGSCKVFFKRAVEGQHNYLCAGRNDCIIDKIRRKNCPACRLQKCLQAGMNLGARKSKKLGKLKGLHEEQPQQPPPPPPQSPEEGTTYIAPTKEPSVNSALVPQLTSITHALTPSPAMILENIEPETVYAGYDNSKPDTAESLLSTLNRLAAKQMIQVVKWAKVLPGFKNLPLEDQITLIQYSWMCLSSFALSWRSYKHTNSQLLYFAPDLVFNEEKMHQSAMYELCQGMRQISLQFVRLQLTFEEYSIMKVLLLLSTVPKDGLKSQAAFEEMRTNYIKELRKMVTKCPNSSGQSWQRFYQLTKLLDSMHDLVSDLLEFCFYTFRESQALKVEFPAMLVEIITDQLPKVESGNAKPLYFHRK
bovine Estrogen Receptor (ER), ESR1 (gene 407238), sequence (P49884 whole entry, looked up): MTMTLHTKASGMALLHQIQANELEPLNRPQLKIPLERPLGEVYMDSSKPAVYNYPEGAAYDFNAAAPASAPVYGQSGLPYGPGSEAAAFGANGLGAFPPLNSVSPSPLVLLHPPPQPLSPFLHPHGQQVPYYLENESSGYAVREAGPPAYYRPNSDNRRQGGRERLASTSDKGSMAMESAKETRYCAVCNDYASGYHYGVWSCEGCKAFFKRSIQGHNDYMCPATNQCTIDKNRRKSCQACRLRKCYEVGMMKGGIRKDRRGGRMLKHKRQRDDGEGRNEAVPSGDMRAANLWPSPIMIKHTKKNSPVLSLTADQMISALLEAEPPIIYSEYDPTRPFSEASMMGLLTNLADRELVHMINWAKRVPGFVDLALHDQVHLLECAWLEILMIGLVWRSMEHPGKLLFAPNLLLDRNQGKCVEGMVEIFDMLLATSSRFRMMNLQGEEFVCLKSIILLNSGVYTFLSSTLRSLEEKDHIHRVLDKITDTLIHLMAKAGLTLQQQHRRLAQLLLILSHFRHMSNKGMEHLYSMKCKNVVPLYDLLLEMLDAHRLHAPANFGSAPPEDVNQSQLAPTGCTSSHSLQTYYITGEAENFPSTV

O=S(=O)(O)C(F)(F)C(F)(F)C(F)(F)C(F)(F)C(F)(F)C(F)(F)F
inactive: [1] | [2] | [3] | [4] | [5]

ClC(Cl)=C(c1ccc(Cl)cc1)c1ccc(Cl)cc1
inactive: [6] | [2] | [3] | [4] | [5]
active: [7] 16.8 µM | [3] 84.3 µM and 78.6 µM | [8] 80.1 µM and 56.9 µM and 63.7 µM

O=NN(c1ccccc1)c1ccccc1
inactive: [6] | [2] | [3] | PGR (gene 5241)

O=C(O)C(F)(F)C(F)(F)C(F)(F)C(F)(F)C(F)(F)C(F)(F)C(F)(F)C(F)(F)C(F)(F)F
inactive: [6] | [2] | [8]

CCOCCOC(C)=O
inactive: [6] | [2] | [8]

CC(C)(c1ccccc1)c1ccc(O)cc1
active: NCBI gene 100848466 19.2 µM | [6] 11.5 µM [middle of 4 runs] | [7] 25 µM | [8] 11.9 µM and 12 µM | [9] 2.01 µM and 11.9 µM | [10] 11.9 µM | [11] 1.8 µM and 1.91 µM and 2.14 µM | PGR (gene 5241) 13.9 µM

Clc1ccc(C(c2ccccc2Cl)C(Cl)(Cl)Cl)cc1 (stereo unspecified)
inactive: [6] | [2]
active: [11] 2.09 µM and 3.59 µM and 1.83 µM

CCCCCCCCCC[N+](C)(C)CCCCCCCCCC
inactive: [6] | [3] | [9] | [10]
active: [12] 9.87 µM | [7] 12.3 µM | [2] 39.1 µM | [4] 0.861 µM

C[C@]12CCC(=O)C=C1CC[C@@H]1[C@@H]2CC[C@@]2(C)[C@H]1CC[C@]2(C)O
inactive: [12] | [6] | [1] | [3]
active: NCBI gene 100848466 0.149 µM | [7] 2.09 nM and 6.55 nM | [2] 6.34 µM and 6.28 µM and 6.19 µM | [13] 0.0685 µM | PGR (gene 5241) 0.175 µM

CCCCCCCCCc1ccc(O)cc1
inactive: [6] | [2] | [14] | [5]
active: [9] 17.6 µM and 14.6 µM and 19.5 µM | [10] 36.2 µM and 36 µM and 48.1 µM | [11] 12.7 µM and 12.4 µM

CC(C)(O)C(=O)Nc1ccc([N+](=O)[O-])c(C(F)(F)F)c1
inactive: [6] | [2] | [9] | [10] | [11] | [4] | PGR (gene 5241)
active: NCBI gene 100848466 4.47 µM | [7] 155 nM and 268 nM

CCCCCCOC(=O)c1ccccc1C(=O)OCCCCCC
inactive: [13]

CC#Cc1cc(C)nc(Nc2ccccc2)n1
inactive: [13]

Cc1ccccc1CO[C@@H]1C[C@@]2(C(C)C)CC[C@]1(C)O2
inactive: [15]

CCCN(CCC)N=O
inactive: [15]
